Results on 40 sequences are retold here after the OligoGym collection.
Further: reference of the scale not given here.

One test has as its target NPSR1. In words: pooled miR-30 sensor sort-seq; sequence = guide strand. As to conditions: shRNA.
TAGAGCAGCACAACCTGCAAAT yielded a sensor-assay potency score (higher = more potent) of -0.941.
Sequence TTTCAGTGCAAGCCACTGGGGA returned a sensor-assay potency score (higher = more potent) of -0.49.
The sequence TTGCTTTTAATCCAAATAGTTC yielded a sensor-assay potency score (higher = more potent) of -1.33.
Same read-out and setting: for TTAAAGGAGTAGTAGAAGGAAC the value was -1.01.
Take TTTGAGATGAGTCCTCGGTTAT: the sensor-assay potency score (higher = more potent) is -1.18.

The next test has as its target NR3C1. The description is as above. As to conditions: shRNA.
TTCAGGTTCAATAACCTCCAAC came in with a sensor-assay potency score (higher = more potent) of -0.915.
On to TTACATTGGTCGTACATGCAGG, for which the sensor-assay potency score (higher = more potent) is -0.108.
With TAGGGTTTTATAGAAGTCCATC, the sensor-assay potency score (higher = more potent) is -1.08.
Same read-out and setting: for TTCACCTACAGCTACAGTCAGG the value was -1.07.
The sequence TGACTTATTATTGACAACGAAG gave a sensor-assay potency score (higher = more potent) of -1.46.
Still for that read-out and setting: for TTTTCTTCGAATTTTATCGATG the value was -1.06.
Same read-out and setting: for TAGAATATTGACACACTTGAAT the value was -0.527; for TTGAAGAAAACTTTACAGCTTC, 0.56; for TAGAAAAAACTGTTCGACCAGG, -0.371.
The same measure, in the same setting: the same measure for TTGAGCGTAGTCATGATCCTCC: 0.514; for TTCATCTATCAACAGGTCTGAT: -0.68.
As for TTGACAAAACCAGATCTCCATT, the sensor-assay potency score (higher = more potent) is -1.1.

For the next test, the target named is NR4A3. Described as above. Particulars: shRNA.
For TAAACTGCTTGTGATCTTGTTG, the sensor-assay potency score (higher = more potent) was -0.255.
Turning to TATCTGTACGGACAACTTCTTT, the sensor-assay potency score (higher = more potent) was -1.
Turning to TTTTTCTGCACTGTTCTCTTGA, the sensor-assay potency score (higher = more potent) was found to be 0.598.
Take ATCGACAGTACTGACATCGGTT: the sensor-assay potency score (higher = more potent) is -0.324.
Turning to TCCAACACTGAGACACTTCTGA, the sensor-assay potency score (higher = more potent) was -0.139.
TCTTGTTGCATAGCTCTTCGAC displayed a sensor-assay potency score (higher = more potent) of -0.437.
Same read-out and setting: for TTGCATAGCTCTTCGACTCTCT the value was 0.177; for TGGTCTTTTAAACTGCTTGTGA, -0.937.
In turn, TAAGTAATGTCTGATCTTCTTT displayed a sensor-assay potency score (higher = more potent) of -0.546.
Sequence TAATGTCTGATCTTCTTTGGGG had a sensor-assay potency score (higher = more potent) of 0.115.
As to TTGAAGTACATGGAGGTGCTGG, the sensor-assay potency score (higher = more potent) was -0.481.

For the next test, the target named is NRGN. The description is as above. Particulars: shRNA.
The sequence TCGTCGTCCGGCTTGGAGCAGG yielded a sensor-assay potency score (higher = more potent) of -0.878.
For TTTCTTTAAGTGAGTGTGCTTG, the sensor-assay potency score (higher = more potent) was -0.361.
TTTATCTTCTTCCGCGCCATGT showed a sensor-assay potency score (higher = more potent) of -1.14.
The sequence TCTTTATCTTCTTCCGCGCCAT showed a sensor-assay potency score (higher = more potent) of -0.595.
As to TGTCTAGAATGTCGTCGTCCGG, the sensor-assay potency score (higher = more potent) was -1.75.
Turning to TTGCATAAACAAGAGAGCTGGA, the sensor-assay potency score (higher = more potent) came out at 0.0661.
TATCTTCTTCCGCGCCATGTGG displayed a sensor-assay potency score (higher = more potent) of -1.11.
Still for that read-out and setting: for TAGAATGTCGTCGTCCGGCTTG the value was -0.236.
On to TCTAGAATGTCGTCGTCCGGCT, for which the sensor-assay potency score (higher = more potent) was -0.833.
Still for that read-out and setting: for TTTGCATAAACAAGAGAGCTGG the value was -0.297; for TTTAGCTGCGCACAGAACGAAA, -1.54.
TATTGTTCACATTCCAACCCAG yielded a sensor-assay potency score (higher = more potent) of -0.138.
